The results in this text go back to the supplement of paper PMC10127200.

What all share (assay): Euclidean distance of Cell Painting phenotypic profile (signed KS, 77 features) to DMSO centroid (dimensionless distance); 5 or 10 uM (library dependent); higher = stronger phenotypic change vs DMSO (phenoactivity)
Holding throughout (conditions): 48 h

For assay [1], the system named is 786-O. The procedure, abridged: (§1)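 Phenoactivity is defined as the Euclidean distance from a compound profile to the median vehicle profile. Each profile comprised 77 Harmony features, scored as signed Kolmogorov-Smirnov statistics versus same-plate vehicle wells, then plate-position corrected, correlation-weighted and replicate-averaged at the top dose. Five cancer lines and one healthy fibroblast line were exposed to library compounds for 48 h at 10 or 5 uM (0.1% DMSO final).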

Assay [2] relates to A549. In a few lines: as §1
Assay [3] concerns DU145. The procedure, abridged:
as §1

In assay [4] the test system is FB. In a few lines: as §1
For assay [5], the system named is HEPG2. In a few lines: as §1
The test system of assay [6] is OVCAR4. In a few lines: as §1

Molecules are shown by their SMILES. Counter-ions that a name gives are not always drawn.

Take `Cn1cc(-c2cnn3c(N)c(Br)c([C@@H]4CCCNC4)nc23)cn1`: the Euclidean distance was found to be 2.18 in assay [1]; 1.1 in assay [2]; 1.19 in assay [3]; 2.96 in assay [4]; 1.35 in assay [5]; 2.36 in assay [6].
For the compound `CC(=O)OCC[N+](C)(C)C` [Acetylcholine Chloride], the Euclidean distance in assay [1] is 1.02; in assay [2] it was 0.848; in assay [3], 1.22; in assay [4] it was 1; in assay [5], 0.549; in assay [6] it was 1.13.
As to `O=C1CCC(N2C(=O)c3ccccc3C2=O)C(=O)N1` (centres undefined) [Thalidomide], the Euclidean distance in assay [1] worked out at 1.48; in assay [2], 0.846; in assay [3], 0.603; in assay [4] it was 1.22; in assay [5] it was 0.461; in assay [6], 1.67.
For `Cn1cnc2c(F)c(Nc3ccc(Br)cc3F)c(C(=O)NOCCO)cc21`, the Euclidean distance amounted to 2.04 in assay [1]; 2.89 in assay [2]; 2.61 in assay [3]; 3.82 in assay [4]; 1.63 in assay [5]; 1.91 in assay [6].
With `COc1cccc(CCc2ccccc2OCC(CN(C)C)OC(=O)CCC(=O)O)c1` (centres undefined) [Sarpogrelate hydrochloride], the Euclidean distance in assay [1] was found to be 0.73; in assay [2], 1.36; in assay [3], 0.739; in assay [4] it was 1.27; in assay [5], 0.99; in assay [6] it was 1.63.
For the compound `Cc1ccc(NC(=O)C2(c3ccc4c(c3)OC(F)(F)O4)CC2)nc1-c1cccc(C(=O)O)c1` [VX-809 (Lumacaftor)], the Euclidean distance in assay [1] is 1.11; in assay [2], 0.637; in assay [3], 1.55; in assay [4], 0.88; in assay [5], 0.294; in assay [6], 1.02.
Consider `CCC(=O)N1CCN(c2ccc(-n3c(=O)ccc4cnc5ccc(-c6cnc7ccccc7c6)cc5c43)cc2C(F)(F)F)CC1` [Torin 1], for which the Euclidean distance in assay [1] stood at 2.66; in assay [2] it was 3.46; in assay [3], 2.74; in assay [4], 4.26; in assay [5], 2.78; in assay [6], 3.47.
As to `OCc1cc(C(O)CNCCCCCCOCCCCc2ccccc2)ccc1O` (centres undefined) [Salmeterol], the Euclidean distance is 1.56 in assay [1]; 1.95 in assay [2]; 1.51 in assay [3]; 1.75 in assay [4]; 2.13 in assay [5]; 1.77 in assay [6].
In the case of `CC(=O)OCC[N+](C)(C)C` [Acetylcholine iodide], the Euclidean distance in assay [1] worked out at 0.893; in assay [2] it was 0.442; in assay [3], 0.869; in assay [4] it was 0.877; in assay [5], 0.594; in assay [6], 1.19.
On to `C[n+]1cc2c3c(ccc2c2ccc4cc5c(cc4c21)OCO5)OCO3` [Sanguinarine chloride], for which the Euclidean distance in assay [1] is 5.34; in assay [2], 5; in assay [3] it was 7.6; in assay [4], 6.48; in assay [5], 4.82; in assay [6], 5.76.
Regarding `CC(C)Nc1cc(-c2c[nH]c(C(=O)N[C@H](CO)c3cccc(Cl)c3)c2)c(Cl)cn1`, the Euclidean distance turned out to be 2.42 in assay [1]; 4.11 in assay [2]; 3.64 in assay [3]; 3.51 in assay [4]; 1.79 in assay [5]; 3.1 in assay [6].
For the compound `C[C@H](N)[C@H](O)c1cccc(O)c1` [Metaraminol Bitartrate], the Euclidean distance in assay [1] amounted to 0.87; in assay [2], 0.731; in assay [3], 0.8; in assay [4], 1.26; in assay [5] it was 0.768; in assay [6], 0.946.
As for `CC(C)[N+](C)(CCOC(=O)C1c2ccccc2Oc2ccccc21)C(C)C` [Propantheline bromide], the Euclidean distance is 0.803 in assay [1]; 0.839 in assay [2]; 0.798 in assay [3]; 0.725 in assay [4]; 0.423 in assay [5]; 0.718 in assay [6].
As to `Cc1nc2ccc(-n3ncc(C(=O)c4cc5ccccc5[nH]4)c3N)cc2[nH]1`, the Euclidean distance in assay [1] was 2.53; in assay [2], 2.28; in assay [3], 1.14; in assay [4], 3.31; in assay [5] it was 1.73; in assay [6], 1.67.
On to `CC(N)C12CC3CC(CC(C3)C1)C2` (centres undefined) [Rimantadine Hydrochloride], for which the Euclidean distance in assay [1] was found to be 1.07; in assay [2], 0.924; in assay [3], 0.781; in assay [4], 1.07; in assay [5], 0.658; in assay [6], 1.17.
Take `CN1C(N)=N[C@](C)(c2cc(NC(=O)c3ccc(F)cn3)ccc2F)CS1(=O)=O` [Verubecestat (MK-8931)]: the Euclidean distance in assay [1] turned out to be 0.523; in assay [2], 0.58; in assay [3] it was 0.609; in assay [4], 0.675; in assay [5] it was 0.509; in assay [6], 0.924.
Regarding `Cc1ccc(C(C)C)c(O)c1` [Thymol], the Euclidean distance in assay [1] was 0.798; in assay [2], 1.8; in assay [3], 1.2; in assay [4] it was 0.901; in assay [5] it was 0.572; in assay [6], 1.46.
For `Clc1ccccc1C(c1ccccc1)(c1ccccc1)n1ccnc1` [Clotrimazole], the Euclidean distance in assay [1] is 2.01; in assay [2], 1.31; in assay [3], 1.38; in assay [4], 1.42; in assay [5] it was 1.76; in assay [6] it was 1.64.
Consider `Cc1c(O)cccc1C(=O)N[C@@H](CSc1ccccc1)[C@H](O)CN1C[C@H]2CCCC[C@H]2C[C@H]1C(=O)NC(C)(C)C` [Nelfinavir Mesylate], for which the Euclidean distance came to 1.88 in assay [1]; 2.45 in assay [2]; 1.22 in assay [3]; 1.59 in assay [4]; 1.01 in assay [5]; 1.16 in assay [6].
Take `C=C1/C(=C\C=C2/CCC[C@]3(C)[C@@H]([C@H](C)CCCC(C)(C)O)CC[C@@H]23)C[C@@H](O)C[C@@H]1O` [Calcitriol]: the Euclidean distance in assay [1] was found to be 1.91; in assay [2] it was 1.1; in assay [3], 1.24; in assay [4] it was 2.23; in assay [5] it was 0.859; in assay [6] it was 1.36.
Regarding `COc1cc(NS(=O)(=O)c2ccc(N)cc2)ncn1` [Sulfamonomethoxine], the Euclidean distance in assay [1] was 0.83; in assay [2], 0.926; in assay [3], 0.778; in assay [4], 0.916; in assay [5] it was 0.669; in assay [6], 1.12.
As for `CCCCNC(=O)NS(=O)(=O)c1ccc(C)cc1` [Tolbutamide], the Euclidean distance was 1.41 in assay [1]; 0.625 in assay [2]; 0.836 in assay [3]; 0.823 in assay [4]; 0.337 in assay [5]; 0.856 in assay [6].
Consider `CN(C)CCc1c[nH]c2ccc(CS(=O)(=O)N3CCCC3)cc12` [Almotriptan Malate], for which the Euclidean distance is 1.05 in assay [1]; 0.798 in assay [2]; 0.545 in assay [3]; 1.14 in assay [4]; 1.78 in assay [5]; 1.51 in assay [6].
`COc1ccc(C[C@@H]2c3cc(OC)c(OC)cc3CC[N@+]2(C)CCC(=O)OCCCCCOC(=O)CC[N@@+]2(C)CCc3cc(OC)c(OC)cc3[C@H]2Cc2ccc(OC)c(OC)c2)cc1OC` [Cisatracurium Besylate]: the Euclidean distance in assay [1] amounted to 1.42; in assay [2] it was 0.822; in assay [3], 0.815; in assay [4], 1.11; in assay [5], 1.11; in assay [6], 1.35.
